Experimental findings from the supplement of paper PMC4723716 are described below.

For this test, the system named is Plasmodium falciparum NF54 gametocytes. The experiment in a line: viability index relative to DMSO control (fraction); higher = less gametocyte killing. The following applies: 12.5 µM, incubation time: 72 h. An outline of the steps: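 The viability index expresses each well's gametocyte particle count relative to the plate mean of solvent-only wells. Stage I–V P. falciparum NF54 gametocytes (0.50% gametocytemia, 1.25% hematocrit, 40 µl of serum-containing medium) were exposed to compound at 12.5 µM for 72 hr at 37°C under low oxygen in 384-well plates. They were stained for 20 min with 5 µl of 5 µM MitoTracker Red CMXRos, and 5 µl was then transferred into 40 µl of 500 nM dye in serum-free medium for imaging of three fields 30 min later.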

Setting [1] is: gametocyte stage: Stage I viability index.
Setting [2] is: gametocyte stage: Stage II viability index.
Setting [3] is: gametocyte stage: Stage III viability index.
Where [4] appears, read: gametocyte stage: Stage IV viability index.
Where [5] appears, read: gametocyte stage: Stage V viability index.

On to `CCOC(=O)C1=C(C)N=c2sc(=Cc3cc(Cl)ccc3O)c(=O)n2C1c1ccc(OC)cc1` (stereo not given), for which the viability index was found to be 0.0559 under setting [1]; 0.0966 under setting [2]; 0.137 under setting [3]; 0.171 under setting [4]; 0.416 under setting [5].
Regarding `Cc1sc2ncnc(Sc3nc4ccccc4[nH]3)c2c1C`, the viability index is, setting by setting: under setting [1], 0.0276; under setting [2], 0.0135; under setting [3], 0.0354; under setting [4], 0.0821; under setting [5], 0.0659.
With `COc1ccc(CCN2C(=O)c3[nH]nc(-c4cc(Cl)c(C)cc4O)c3C2c2ccccc2F)cc1` (stereo not given), the viability index under setting [1] amounted to 0.083; the viability index under setting [2] came out at 0.29; the viability index under setting [3] was 0.6; the viability index under setting [4] worked out at 0.665; the viability index under setting [5] is 0.675.
Regarding `COC(=O)c1ccc(Cl)c2c1C1C=CCC1C(c1cccc3ccccc13)N2` (stereo not given), the viability index by setting is: under setting [1], 0.825; under setting [2], 0.795; under setting [3], 1.14; under setting [4], 0.962; under setting [5], 0.883.
Take `c1ccc2cc3c(Nc4ccc(N5CCOCC5)cc4)ccnc3cc2c1`: the viability index reads like this: under setting [1], 0.0685; under setting [2], 0.499; under setting [3], 0.779; under setting [4], 1.02; under setting [5], 1.19.
With `CCOC(=O)C1(Cc2ccccc2)CCN(Cc2cccc(OC)c2O)CC1`, the viability index runs as follows: under setting [1], 0.0586; under setting [2], 0.0716; under setting [3], 0.404; under setting [4], 0.522; under setting [5], 0.649.
As to `CC(O)(c1ccc(Cl)cc1)C(CN1CCCCC1)c1ccccc1` (stereo not given), the viability index under setting [1] came to 0.115; the viability index under setting [2] amounted to 0.32; the viability index under setting [3] came out at 0.809; the viability index under setting [4] came to 0.818; the viability index under setting [5] was determined as 0.802.
Turning to `Cc1ccc(Nc2nc(-c3ccccn3)cs2)cc1`, the viability index under setting [1] turned out to be 0.193; the viability index under setting [2] stood at 0.22; the viability index under setting [3] amounted to 0.109; the viability index under setting [4] was found to be 0.173; the viability index under setting [5] was determined as 0.121.
As for `CCOC(=O)C1=CN(C)C=C(C(=O)OCC)C1c1cc(Br)c(OCC)c(OC)c1`, the viability index worked out at 0.042 under setting [1]; 0.0216 under setting [2]; 0.0421 under setting [3]; 0.161 under setting [4]; 0.117 under setting [5].
As for `CC(=O)Nc1nnc(SCc2c(C)cc(C(C)(C)C)cc2C)s1`, the viability index reads like this: under setting [1], 0.854; under setting [2], 0.701; under setting [3], 0.894; under setting [4], 0.793; under setting [5], 0.912.
As for `Cc1ccnc(NC(c2cccc(OCc3ccccc3)c2)c2ccc3cccnc3c2O)c1` (stereo not given), the viability index came to 0.0271 under setting [1]; 0.015 under setting [2]; 0.0204 under setting [3]; 0.00316 under setting [4]; 0 under setting [5].
As to `CC1CCCCN1CCCNC(=O)c1ccc2c(c1)sc1nc(-c3ccc(F)cc3)cn12` (stereo not given), the viability index is 0.113 under setting [1]; 0.443 under setting [2]; 1.05 under setting [3]; 1.2 under setting [4]; 1 under setting [5].
Take `CCOC(=O)c1cnc2c(C)cccc2c1Nc1ccc(C(C)=O)cc1`: the viability index was determined as 1.16 under setting [1]; 0.83 under setting [2]; 1.06 under setting [3]; 1.08 under setting [4]; 1.03 under setting [5].
On to `CCOc1cccc2sc(N(Cc3cccnc3)C(=O)C3CCCCC3)nc12`, for which the viability index by setting is: under setting [1], 0.478; under setting [2], 0.691; under setting [3], 1.09; under setting [4], 0.951; under setting [5], 0.989.
The corresponding values for `COc1cccc(C=Cc2nc(=O)c3ccccc3o2)c1OC` are 0.751, 0.717, 0.809, 0.948 and 0.967.
The like results for `Nc1ccc(-c2nc3cc(Oc4ccc(Oc5ccc6[nH]c(-c7ccc(N)cc7)nc6c5)cc4)ccc3[nH]2)cc1` were, in that order, 0.000874, 0.0108, 0.0271, 0.0253 and 0.
The like results for `CCN1CCN(Cc2ccc(NC(=O)c3cc4ccc5cccnc5c4[nH]3)cc2)CC1` were, in that order, 0.834, 0.845, 1.09, 0.997 and 1.02.
Take `Cc1cc(NC(=O)C2c3ccccc3C(=O)N(CC(C)C)C2c2cccs2)no1` (stereo not given): the viability index worked out at 0.0387 under setting [1]; 0.0193 under setting [2]; 0.0636 under setting [3]; 0.188 under setting [4]; 0.0879 under setting [5].
The like results for `Brc1ccc(Nc2nc3ccccc3nc2Nc2ccc(Br)cc2)cc1` were, in that order, 0.0192, 0.00916, 0.0204, 0.0222 and 0.104.
Regarding `COc1cc(-c2nc(-c3ccccc3)c(-c3ccccc3)[nH]2)cc(OC)c1O`, the viability index came to 0.0446 under setting [1]; 0.247 under setting [2]; 0.358 under setting [3]; 0.532 under setting [4]; 0.221 under setting [5].
The corresponding values for `CCCCc1ccc(NS(=O)(=O)c2cc3c4c(c2)CCN4C(=O)CC3)cc1` are 0.98, 0.982, 0.992, 1.12 and 1.07.
The corresponding values for `Cc1cc(NC(=O)c2ccc(-c3ccccc3)cc2)no1` are 0.759, 0.877, 0.901, 0.836 and 0.681.
The like results for `O=c1nc(C=Cc2ccc(Br)cc2)oc2ccccc12` were, in that order, 0.838, 0.88, 0.843, 0.978 and 0.935.
In the case of `CCCCCCc1cc2cc(-c3csc(C=Cc4ccccc4)n3)c(=O)oc2cc1O`, the viability index was 0.309 under setting [1]; 0.313 under setting [2]; 0.621 under setting [3]; 0.797 under setting [4]; 0.636 under setting [5].
As to `O=C(Nc1ccccc1O)c1ccc(Oc2cccc(C(=O)Nc3ccccc3O)c2)cc1`, the viability index runs as follows: under setting [1], 0.00331; under setting [2], 0.161; under setting [3], 0.434; under setting [4], 0.456; under setting [5], 0.462.
Consider `O=C(NC1CCN(Cc2ccccc2)CC1)c1cc(-c2cccnc2)nc2ccc(Cl)cc12`, for which the viability index runs as follows: under setting [1], 0.53; under setting [2], 0.609; under setting [3], 0.989; under setting [4], 1.18; under setting [5], 0.725.
As to `COc1ccc(C2c3ccc4ccccc4c3Oc3ncn(CCCn4ccnc4)c(=N)c32)cc1OC` (stereo not given), the viability index by setting is: under setting [1], 0.0122; under setting [2], 0.231; under setting [3], 0.441; under setting [4], 0.547; under setting [5], 0.429.
In the case of `COCCn1c(C)nc2ccccc2c1=O`, the viability index is 0.825 under setting [1]; 0.879 under setting [2]; 0.733 under setting [3]; 0.711 under setting [4]; 0.418 under setting [5].
In the case of `CCOc1ccccc1NC(=O)CN1CCN(C(=O)c2ccco2)CC1`, the viability index stood at 1.06 under setting [1]; 1 under setting [2]; 1.07 under setting [3]; 0.959 under setting [4]; 1.1 under setting [5].
The corresponding values for `O=C(CCl)NCCOc1ccc(Cl)cc1Cl` are 0.732, 0.629, 0.813, 0.769 and 0.675.
